Sfp inh: inhibitors of Bacillus subtilis Sfp phosphopantetheinyl transferase | Biochemical Sfp PPTase activity, qHTS | 3.5% of 310,000 active | AID 1490 | Potency, µM, inactives show largest response in the series, negative = inhibition, hits mostly inhibitors;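 further: the enzyme is Sfp with the accession as filed and its product quenches rhodamine fluorescence; 0% = enzyme reaction without inhibitor and -100% = no enzyme wells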
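After 15 min at room temperature with compound, 15 nM Sfp received 5 uM rhodamine-CoA plus 12.5 uM BHQ-2-ybbR (50 mM Hepes pH 7.6, 10 mM MgCl2). Rate came from the fluorescence difference over 30 min, ex 525/em 598 nm.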
rTrxR1 inhibitor: inhibitors of rat thioredoxin reductase 1. O89049. recombinant rTrxR1, NADPH fluorescence consumption, selenite substrate. Potency, µM (doses to about 114 µM), inactives show top-dose activity change, negative = inhibition, actives largely listed as inhibitors. 1% of 390,000 active; further: nearly all actives have a fitted effect of over 65% in size
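Rat TrxR1 (90 nM in the dispensed reagent) was pre-reduced with 400 uM NADPH for 5 min at room temperature, then incubated with compound for 15 min. After 400 uM selenite was added, NADPH fluorescence (Ex 340/Em 450 nm) was followed for 8 min.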
GLS inh: blocks human kidney-isoform glutaminase activity; GLS enzymatic activity, qHTS titration; AID 624170; Potency, µM (titrated, usually from 45.5 µM), for the others: top-dose activity change, negative = inhibition, hits mostly inhibitors; O94925; 0.21% of 410,000 active
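hKGA; 45 mM KH2PO4 pH 8.2 + 0.02% Tween-20; cpd via pin tool; 1 mM Gln soln; GluOx/HRP/Amplex Red; RT 30 min; fluor. t0 & final.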
VDR inhibitor: vitamin D3 receptor (human) inhibition; AID 504847; 0.93% of 400,000 active; VDR-SRC2-3 peptide fluorescence polarization, 2 h; Potency, µM, for inactives: max response, negative = inhibition, hits mostly inhibitors
Target sequence (P11473 whole entry, looked up): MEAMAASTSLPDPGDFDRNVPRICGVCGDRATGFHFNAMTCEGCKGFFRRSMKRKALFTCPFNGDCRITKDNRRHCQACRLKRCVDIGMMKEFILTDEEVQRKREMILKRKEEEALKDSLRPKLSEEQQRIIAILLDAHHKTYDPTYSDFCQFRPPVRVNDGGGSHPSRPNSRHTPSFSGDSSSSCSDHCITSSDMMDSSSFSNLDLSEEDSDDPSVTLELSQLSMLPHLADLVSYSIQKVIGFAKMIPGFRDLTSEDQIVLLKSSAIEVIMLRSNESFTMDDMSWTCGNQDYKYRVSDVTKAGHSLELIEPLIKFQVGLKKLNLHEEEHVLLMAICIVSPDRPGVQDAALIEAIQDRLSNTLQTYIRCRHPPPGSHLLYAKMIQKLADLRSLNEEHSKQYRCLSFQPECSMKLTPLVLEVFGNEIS
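VDR–SRC2-3 interaction, FP format. Cmpds 23 nl via pintool, brief spin, 2 h ambient incubation.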
TrxR1 substrate: rat thioredoxin reductase 1 substrate activity; O89049; purified TrxR1 substrate turnover, NADPH consumption readout; Potency, µM (top dose mostly 114 µM), inactives show at the top dose activity change, negative = substrate turnover; AID 588456; 0.01% of 390,000 active; further: nearly all actives have a fitted effect of over 50% in size
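Rat TrxR1, dispensed at 90 nM, was prereduced with 400 uM NADPH (final) for 5 min at ~22 deg C, then incubated with compound 15 min before 400 uM selenite. A first-read NADPH fluorescence drop versus no-compound background flagged substrates.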
KAT2A inh: GCN5L2 (KAT2A) acetyltransferase inhibition; Q92830; GCN5L2 HAT assay, ThioGlo1 CoA-SH fluorescence; Potency, µM (titrated, usually from 58.9 µM), without a hit: at the top dose activity change, negative = inhibition, hits mostly inhibitors; 0.21% of 390,000 active
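Compounds, pin-transferred from DMSO stocks, meet 20nM GCN5L2 for 15 min before the reaction begins with H3(1-25) peptide (75uM) and acetyl-CoA (70uM). Thiol-reactive ThioGlo1 reports CoA release over 20 min at room temperature.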
* hit, by the source's call; [ ] = another dose, or the depositor's remark. Hits are enriched below; roughly 3.8% of the tested compounds scored in any of these assays. The call rests on the fitted dose curve; in most records, active means well fitted curve in the direction sought with a large enough effect; inconclusive means small, poorly fitted or top-dose-only effect, or another doubt; inactive means no such curve, though single readings can be large; an effect the other way counts as inactive or inconclusive. Unless noted, on the % scale 0 is the no-effect control and ±100 the full control effect; potency means the concentration at half of the fitted maximal effect.

COc1cccc(-n2c(SCC(=O)Nc3cc(C)on3)nc3ccccc3c2=O)c1 was read as Sfp inh 16%, rTrxR1 inhibitor -57%[57.1 µM], GLS inh -12%, VDR inhibitor 27%, TrxR1 substrate 5%[57.1 µM] and KAT2A inh 1%.
`c1ccc(CCNc2ncnc3scc(C4COc5ccccc5O4)c23)cc1` (configuration not stated) gave Sfp inh inconclusive, rTrxR1 inhibitor 2%, GLS inh 0%, VDR inhibitor 13%, TrxR1 substrate 2% and KAT2A inh -6%.
Screening O=C1CC(c2ccc3c(c2)OCCO3)Oc2ccc([N+](=O)[O-])cc21 (configuration not stated) returned Sfp inh 4%, rTrxR1 inhibitor 7%, GLS inh 9%, VDR inhibitor 20µM*, TrxR1 substrate -6% and KAT2A inh -6%.
`COc1ccc2[nH]c(=O)c(CN(C3CCCCC3)C(c3nnnn3Cc3ccco3)C(C)C)cc2c1` (configuration not stated) gave Sfp inh 3.2µM*, rTrxR1 inhibitor inconclusive, GLS inh -26%, VDR inhibitor inconclusive, TrxR1 substrate 12% and KAT2A inh -24%.
Screening OCCNc1nc(Nc2ccc(Br)cc2)nc2ccccc12 returned Sfp inh 40µM*, rTrxR1 inhibitor 20%[57.1 µM], GLS inh inconclusive, VDR inhibitor 6%, TrxR1 substrate 7% and KAT2A inh -18%.
`Cn1c(NC(=O)/C=C/c2ccco2)cc(=O)n(C)c1=O` gave Sfp inh 56µM*, rTrxR1 inhibitor inconclusive, GLS inh -6%, VDR inhibitor 7%, TrxR1 substrate -12% and KAT2A inh -2%.
For COC1=C2C[C@H](C)C[C@H](OC)[C@@H](O)[C@@H](C)C=C(C)[C@H](OC(N)=O)[C@@H](OC)C=CC=C(C)C(=O)NC(=CC1=O)C2=O the results were rTrxR1 inhibitor 50µM*, VDR inhibitor inconclusive and TrxR1 substrate -1%.
`CCOC(=O)N1CCN(CC(O)COCC2=CCC3CC2C3(C)C)CC1` (configuration not stated) gave Sfp inh 79µM*, rTrxR1 inhibitor 8%[57.1 µM], GLS inh 1%, VDR inhibitor -6%, TrxR1 substrate -7%[57.1 µM] and KAT2A inh 1%.
`CCCCC(=O)Nc1ccc2nc(SCC(=O)N3CCCC3)sc2c1` gave rTrxR1 inhibitor 14%, GLS inh 3%, VDR inhibitor 8%, TrxR1 substrate -2% and KAT2A inh -11%.
For S=C(NCc1ccco1)NCc1ccco1 the results were rTrxR1 inhibitor -5%[11.4 µM], GLS inh -12%, VDR inhibitor inconclusive and TrxR1 substrate 11%[57.1 µM].
Screening O=C(c1cccn1-c1nnc(N2CCCCC2)s1)N1CCN(c2ccc(Cl)cc2)CC1 returned rTrxR1 inhibitor 8%[57.1 µM], GLS inh 5%, VDR inhibitor 4%, TrxR1 substrate -5%[57.1 µM] and KAT2A inh -17%.
CC1(C)Oc2cc(N)c([N+](=O)[O-])cc2O1 was read as Sfp inh 4%, rTrxR1 inhibitor 1%[57.1 µM], GLS inh 9%, VDR inhibitor -17%, TrxR1 substrate -17% and KAT2A inh -7%.
Screening CCCCCCCC(=O)NNC(=O)c1c(O)c2ccccc2[nH]c1=O returned Sfp inh 33%, rTrxR1 inhibitor 14%, GLS inh 0%, VDR inhibitor 10%, TrxR1 substrate -2% and KAT2A inh -16%.
CC(=O)c1ccc(NC(=S)N2CCN(c3cccc(Cl)c3)CC2)cc1 was read as Sfp inh 17%, rTrxR1 inhibitor 23%[57.1 µM], GLS inh 2%, VDR inhibitor 0%, TrxR1 substrate 8%[57.1 µM] and KAT2A inh -9%.
Screening O=C(O)c1ccccc1C(=O)c1cccc2c(F)cccc12 returned rTrxR1 inhibitor -19%, GLS inh 15%, VDR inhibitor -20% and TrxR1 substrate -17%.
Screening CS(=O)(=O)NCc1ccc(C(=O)O)cc1 returned Sfp inh 9%, rTrxR1 inhibitor 11%[57.1 µM], GLS inh 0%, VDR inhibitor 3%, TrxR1 substrate 11% and KAT2A inh -5%.
For COc1ccc(OC)c(N=c2ssnc2Cl)c1 the results were Sfp inh 8.9µM*, rTrxR1 inhibitor -22%[57.1 µM], GLS inh 39%, VDR inhibitor inconclusive, TrxR1 substrate -11% and KAT2A inh 28µM*.
For O=C(CSc1nnc(Cn2c(=O)sc3ccccc32)n1-c1ccccc1)Nc1nccs1 the results were Sfp inh 79µM*, rTrxR1 inhibitor 27%[57.1 µM], GLS inh 3%, VDR inhibitor -28%, TrxR1 substrate 5%[57.1 µM] and KAT2A inh 1%.
`O=C1c2ccc3c4c(ccc(c24)C(=O)N1c1cccc(O)c1)C(=O)N(c1cccc(O)c1)C3=O` gave Sfp inh 7%, rTrxR1 inhibitor 26%, GLS inh -2%, VDR inhibitor -8%, TrxR1 substrate 6% and KAT2A inh -3%.
`CCOC(=O)C1(N(CC)CC)Sc2cc(C)ccc2NC1=O` (configuration not stated) gave Sfp inh 10%, rTrxR1 inhibitor 17%[57.1 µM], GLS inh -10%, VDR inhibitor 8%, TrxR1 substrate -1%[57.1 µM] and KAT2A inh -10%.
Screening O=C(CN1C(=O)NC2(CCCCC2)C1=O)Oc1ccc2c(C(F)(F)F)cc(=O)oc2c1 returned rTrxR1 inhibitor 40µM*, GLS inh 14%, VDR inhibitor inconclusive, TrxR1 substrate 9% and KAT2A inh inconclusive.
CCOc1ccc(NC(=O)Cn2cc(C(=O)c3ccc(C)cc3)c(=O)c3cc4c(cc32)OCO4)cc1 was read as rTrxR1 inhibitor 9%, GLS inh -1%, VDR inhibitor -9%, TrxR1 substrate -4% and KAT2A inh 0%.
`Cc1cc([N+](=O)[O-])nn1CCCC(=O)Nc1cc(Oc2ccc(F)cc2)cc([N+](=O)[O-])c1` gave Sfp inh 7%, rTrxR1 inhibitor -6%, GLS inh 8%, VDR inhibitor -27%, TrxR1 substrate -16% and KAT2A inh -7%.
`CC(=O)c1ccc(NC(=O)Cn2cnc(S(=O)(=O)N3CCCC3)c2)cc1` gave Sfp inh 25%, rTrxR1 inhibitor 16%, GLS inh -2%, VDR inhibitor -13%, TrxR1 substrate 35% and KAT2A inh -18%.
Screening COc1ccc(C(=O)/C=C/NCc2ccc(C)cc2)cc1 returned rTrxR1 inhibitor -7%, GLS inh -1%, VDR inhibitor 13% and TrxR1 substrate -9%.
For COc1ccc(-n2c(CNC(=O)COc3ccccc3)n[nH]c2=S)cc1 the results were Sfp inh 6%, rTrxR1 inhibitor -2%, GLS inh -9%, VDR inhibitor 0%, TrxR1 substrate 3% and KAT2A inh -2%.
For O=C(O)c1ccc2[nH]c3c(c2c1)CSCC3 the results were Sfp inh 40µM*, rTrxR1 inhibitor inconclusive, GLS inh -30%, VDR inhibitor 45µM*, TrxR1 substrate -3% and KAT2A inh -6%.
`CC(C)CN(C(=O)COC(=O)c1ccc(C#N)cc1)C1CCS(=O)(=O)C1` (configuration not stated) gave rTrxR1 inhibitor 10%, GLS inh 3%, VDR inhibitor 2%, TrxR1 substrate 5% and KAT2A inh 3%.
